Source: PubChem BioAssay
Not all results are given here.
aSyn UTR act: Activators via SNCA 5'UTR binding, MLPCN. hit rate 7.1% among 300,000. activity score, % (tested at 7.5 µM), hits read low. alpha-synuclein 5'UTR reporter, activators screen. AID 1814, 2009; in the data active means activity score below about -60%
* marks the source's active call; other numbers are inactive results.

Results for CCOc1ccc(-c2cn3ccccc3n2)cc1[N+](=O)[O-] ?
aSyn UTR act: -160*

Results for Cc1cc(NC(=O)c2ccc3nc(C)sc3c2)no1 ?
aSyn UTR act: -123*

What do the screens show for `CCCOc1ccc2c(C)c(CC(=O)OC)c(=O)oc2c1`?
aSyn UTR act: -118*

Results for COC(=O)c1sc(NC(=S)NC(=O)c2ccccc2Cl)nc1C ?
aSyn UTR act: -146*

Results for O=C(Nc1ccc(O)c(-c2nc3ccccc3s2)c1)C1=COCCO1 ?
aSyn UTR act: -78*

What do the screens show for `CS(=O)(=O)N1N=C(c2ccc(Br)cc2)CC1c1ccc2c(c1)OCO2` (stereo unspecified)?
aSyn UTR act: -322*

How did O=C(c1cc2cc(Br)ccc2[nH]1)N1CCc2ccccc21 do in these assays?
aSyn UTR act: -76*

Results for COCCn1c(/C=C/c2ccccc2)nc2ccccc21 ?
aSyn UTR act: -156*

Results for Cc1cc(NCc2ccccc2)n2ncc(-c3ccccc3)c2n1 ?
aSyn UTR act: -72*

How did Cc1cccc(N=C2NN=C(c3ccccc3F)CS2)c1C do in these assays?
aSyn UTR act: -102*

Results for COc1ccc(C2C(C(=O)Nc3cccc(C)n3)CCC(=O)N2c2ccc(OC)cc2)cc1 (stereo unspecified) ?
aSyn UTR act: 73

Results for O=C(Nc1ccc2c(c1)OCO2)c1cccc(F)c1 ?
aSyn UTR act: -183*

Results for CC12COC3(C(=O)Nc4ccc5ccccc5c4)CC1CCC32C (stereo unspecified) ?
aSyn UTR act: -144*

What do the screens show for `Cc1nc(-c2ccc(C(=O)Nc3ccccc3F)cc2)cs1`?
aSyn UTR act: 92

Results for N/C(=N\OC(=O)COc1ccc(Br)cc1Cl)c1cccnc1 ?
aSyn UTR act: -155*

Results for Cc1ccc(NC(=O)c2ccc3c(c2)NC(=O)CS3)nc1 ?
aSyn UTR act: -93*

What do the screens show for `Cc1ccc(C(=O)Nc2cccc3cccnc23)cc1Br`?
aSyn UTR act: -178*

How did CCOc1ccc2nc(NC(=O)Cn3[nH]c(=O)c4ccccc4c3=O)sc2c1 do in these assays?
aSyn UTR act: -105*

How did CC(=O)C(C)Oc1ccc2c3c(c(=O)oc2c1)CCCCC3 (stereo unspecified) do in these assays?
aSyn UTR act: -109*

Results for Cn1cc(Cl)c(C(=O)Nc2nc3ccc(Cl)cc3s2)n1 ?
aSyn UTR act: -197*

What do the screens show for `O=C(Nc1nc2c(s1)CCCC2=O)c1cnccn1`?
aSyn UTR act: -88*

Results for Cc1ccc(-c2cn(-c3ccccc3)c(SCC(=O)NC3CCS(=O)(=O)C3)n2)cc1C (stereo unspecified) ?
aSyn UTR act: -143*

Results for C/C(CC(=O)Nc1ccc2c(c1)OCCO2)=N\NC(=O)C(=O)Nc1ccccc1C ?
aSyn UTR act: -74*

Results for O=C(NCC1CCCO1)c1ccc(-c2ccccc2Cl)o1 (stereo unspecified) ?
aSyn UTR act: -115*

What do the screens show for `Cc1cccc(OCC(=O)Nc2sc3c(c2C#N)CCC3)c1`?
aSyn UTR act: -100*

What do the screens show for `Cc1ccc(OCC(=O)Nc2ccccc2F)cc1`?
aSyn UTR act: -72*

Results for CC(C)c1ccc(OCC(=O)N2CCCCCC2)c(Br)c1 ?
aSyn UTR act: -132*

Results for COc1ccc(-c2cn3cccnc3n2)cc1F ?
aSyn UTR act: -108*

How did COc1ccccc1NC(=O)Nc1ccc(C(=O)N2CCCCC2)cc1 do in these assays?
aSyn UTR act: -99*

What do the screens show for `Brc1ccc2oc3c(N4CCOCC4)ncnc3c2c1`?
aSyn UTR act: -158*

How did Cc1cccnc1NC(=O)c1ccc2c(c1)OCCO2 do in these assays?
aSyn UTR act: -172*

How did Cc1ccc2nc(SCn3nnc4ccccc4c3=O)[nH]c2c1 do in these assays?
aSyn UTR act: -139*

How did O=C1CCCCCN1Cc1nnc(SCc2nc3ccccc3s2)n1-c1ccccn1 do in these assays?
aSyn UTR act: -109*

How did CCC(=O)Nc1cc(C)c(NC(=O)c2ccccc2OC)cn1 do in these assays?
aSyn UTR act: -70*

Results for CCN(CC(=O)Nc1ccccc1C(F)(F)F)C(=O)c1oc2ccc(OC)cc2c1C ?
aSyn UTR act: -65*

How did COC(=O)c1ccc(N2C(=O)CC(SCCN)C2=O)cc1 (stereo unspecified) do in these assays?
aSyn UTR act: -84*

How did N/C(=N\N=C\c1ccc(O)c(O)c1)c1nonc1N do in these assays?
aSyn UTR act: -130*

How did CC(C)CCNC(=O)c1ccc(-c2ccccc2)cc1 do in these assays?
aSyn UTR act: -107*

How did CCc1ccc(-c2nc(C(N)=O)c3[nH]c(=O)n(-c4ccccc4OC)c3n2)cc1 do in these assays?
aSyn UTR act: 82

Results for CCOC(=O)c1[nH]c(C)c(C(=O)N2CCc3ccccc32)c1C ?
aSyn UTR act: 90

What do the screens show for `Cc1nc(NC(=O)c2cncc(Br)c2)ccc1Br`?
aSyn UTR act: -109*

How did Cc1cccc(C)c1OCc1cc(C(=O)N2CCC(c3ccncc3)CC2)no1 do in these assays?
aSyn UTR act: -93*

What do the screens show for `O=C(Nc1ccccn1)c1ccc(NC(=O)c2ccco2)cc1`?
aSyn UTR act: -141*

What do the screens show for `O=C1CN(C(=O)OCc2ccccc2)c2ccccc2N1`?
aSyn UTR act: -89*

How did COC(=O)CSc1nc2ccccn2c(=O)c1C=O do in these assays?
aSyn UTR act: -173*

How did CCCc1cc(C(=O)Nc2ccc(OC)cc2[N+](=O)[O-])cs1 do in these assays?
aSyn UTR act: -100*

How did COc1ccc(SC[C@H](CC(C)C)N2CCN(C)CCC2=O)cc1 do in these assays?
aSyn UTR act: -86*

How did Cc1cc(C2=NNC(=NC3CC3)SC2)c(C)n1-c1ccccc1F do in these assays?
aSyn UTR act: 99

Results for CCOc1ccc(N2Cc3ccccc3C2)cc1 ?
aSyn UTR act: -120*

Results for COc1ccc(C2CC(=O)c3sc(NC(C)=O)nc3C2)cc1 (stereo unspecified) ?
aSyn UTR act: -75*

Results for O=C(Nc1ccccc1F)n1ncc2cc(Cl)ccc21 ?
aSyn UTR act: -73*

What do the screens show for `COc1ccccc1N1CCN(Cc2ccc(O)c3ncccc23)CC1`?
aSyn UTR act: 77

How did Cc1c(C(=O)NC2=NCCS2)oc2ccccc12 do in these assays?
aSyn UTR act: -62*

How did COc1ccccc1OCCCC(=O)Nc1nccs1 do in these assays?
aSyn UTR act: -97*

Results for CC(C)CNC(=S)NC(=O)c1ccccc1Cl ?
aSyn UTR act: -93*

Results for COc1cccc(/C=N/N=C(\N)c2nonc2N)c1O ?
aSyn UTR act: -105*

Results for Fc1ccc(Cn2ccc(-c3cnc(-c4ccccc4)s3)n2)cc1 ?
aSyn UTR act: -140*

Results for Cc1ccc(S(=O)(=O)NC(=O)Nc2ccc(N(C)C)cc2)cc1 ?
aSyn UTR act: -111*

How did CCN(CC)Cc1c(C(=O)N/N=C/c2ccc(OCc3ccccc3C)cc2)nnn1-c1nonc1N do in these assays?
aSyn UTR act: -87*

Results for COc1ccc2nc(-c3ccccn3)[nH]c2c1 ?
aSyn UTR act: -80*

Results for CSc1cccc(CN(C)C(=O)C2CCC(=O)N(CCCN3CCCC3=O)C2)c1 (stereo unspecified) ?
aSyn UTR act: -73*

How did CCOC(=O)CNC(=O)c1sc(NC(=O)c2ccccc2F)nc1C do in these assays?
aSyn UTR act: -151*
